Compound activity from PubChem.
Sampled rows, rich in hits. Any-hit rate of the full collection: about 3.6%.
Pf apPOL block = Pf-apPOL inhibitors, biochemical, fluorescence; AID 1794808, 2022; actives 0.25% (n = 210,000); Recombinant Pf-apPOL, molecular beacon fluorescence, 1.5 h; inhibition, % at 10 µM; Plasmodium falciparum apicoplast DNA polymerase (apPOL)
mHTT-CaM PPI inh = mutant huntingtin-calmodulin interaction inhibitors – biochemical, AlphaScreen, primary screen; inhibition, % at 15 µM; P42858; AID 1671202, 2021; actives 3.6% (n = 190,000); AlphaScreen His-mHTT/GST-CaM binding, luminescence;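 note: 0% = both proteins with DMSO and 100% = one protein alone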
The depositor's hits bear a star; · = no result shown; ! = a repeat was not active. Cut-off read from the data, not from the text of the source: active = inhibition above about 50%; inactive = the rest.

SMILES | Pf apPOL block | mHTT-CaM PPI inh
O=C(Nc1c(C(=O)O)oc2ccc(Cl)cc12)c1ccc(C(F)(F)F)cc1 | 85* | 29
COC(=O)C(C)Oc1cc2c(-c3cc4cccc(OC)c4o3)cc(=O)oc2cc1C (configuration not stated) | 0 | -6
Oc1ccccc1C=Nc1ccc(O)c(-c2nc3ccccc3s2)c1 | 1 | 32
O=C(NCc1ccc(C(F)(F)F)cc1)C1CCN(c2cncnc2N2CCCC2)CC1 | 4 | 83*
Cc1nc(N2CCN(C(=O)Nc3ccc(F)cc3F)CC2)cc(-n2cccn2)n1 | -1 | -6
Cc1cc2c(C(C)C)c(O)c(O)c(C=O)c2c(O)c1-c1c(C)cc2c(C(C)C)c(O)c(O)c(C=O)c2c1O | 88*! | ·
CCC1Oc2ccccc2C2CC(c3cccs3)=NN12 (configuration not stated) | 3 | 75*
O=C(CN1CCOCC1)N1CCCCC1CCN1CCCC1 (configuration not stated) | -8 | 2
COc1ccc(OC)c(Nc2ncc3c(n2)CCN(CCc2ccccc2)C3)c1 | -3 | 59*
Nc1c(Br)c(Br)c(N)c2c1C(=O)c1ccccc1C2=O | -2 | 27
N#Cc1ccccc1Cn1c(=O)n(-c2ccccc2)c(=O)c2sccc21 | 0 | 2
Cn1nc(C(=O)NCc2ccc(F)cc2)c2c1CCN(C(=O)c1ccco1)C2 | -5 | 18
C#CCN1C(=O)C(O)(CC(=O)c2ccc3c(c2)CCCC3)c2ccccc21 (configuration not stated) | -6 | 14
C=CCN(c1ccccc1)S(=O)(=O)c1ccc2[nH]cc(C(=O)NCCCC)c(=O)c2c1 | -5 | 32
COc1ccccc1CNC(=O)c1ccc(S(=O)(=O)c2cccc(Cl)c2)c([N+](=O)[O-])c1 | -2 | 34
Cc1ccc2oc(C(=O)N3CCN(c4cccc(C(F)(F)F)c4)CC3)cc2n1 | -10 | 72*
CC(=O)N1CCc2ccc(NC(=O)c3cccc(Br)c3)cc21 | -4 | -4
COc1ccccc1NC(=O)CSc1nc(-c2ccccc2)cn1-c1ccccc1OC | 1 | 34
COc1cc(/C=C2\C(=O)ON=C2C)cc(Br)c1OCc1cccc(F)c1 | -3 | 51*
CCN(CC)Cc1c(O)c(CN(CC)CC)c2oc(-c3ccccc3)cc(=O)c2c1O | 5 | 100*
CC(=NCCN1CCOCC1)c1c(C(F)(F)F)[nH]n(-c2nc3ccccc3s2)c1=O | -1 | 2
CCc1ccc(S(=O)(=O)N=C2C=C(Nc3ccccc3OC)C(=O)c3ccccc32)cc1 | 0 | 93*
COc1ccc(C(=O)CSc2nnc(-c3ccco3)n2-c2ccccc2)cc1 | -1 | 6
CC(=O)Nc1ccc(SC[C@H](CC(C)C)N2CCN(CCc3ccccc3)CCC2=O)cc1 | -4 | 50
COc1cc(C)c(C)cc1S(=O)(=O)n1nnc2ccccc21 | -2 | 88*
SMILES | Pf apPOL block | mHTT-CaM PPI inh
CCCCCCOc1ccc(C2CCC(CCCCC)CC2)cc1 (configuration not stated) | 0 | -6
CNc1nccc(N2CCC(CC(=O)NCc3cccc(C(F)(F)F)c3)CC2)n1 | 1 | 54*
CCOC(=O)CCC(=O)NCC1CN(c2ccc(F)cc2)C(=O)O1 (configuration not stated) | 4 | -8
COc1ccc(N2CCN(C(=O)CC(C)(C)C)C(C)C2=O)cc1 (configuration not stated) | -5 | -14
Cn1cc(S(=O)(=O)Nc2cccc(Cl)c2)c2cccnc21 | 10 | -5
O=C1c2ccccc2-c2cc(Cl)nc3ccc(Cl)c1c23 | -2 | 5
COc1ccc(C)cc1-n1cnc2cc(C(=O)NC3CCCCC3C)ccc21 (configuration not stated) | -2 | 66*
Cc1ccc(NC(=O)C2CCCN(c3nnc4cccc(C)n34)C2)cc1F (configuration not stated) | -3 | 53*
COc1ccc(C2/C=C\CN(CC(C)C)[C@@H](Cc3ccccc3)C(=O)N2Cc2ccc(F)cc2)cc1 (some centres not stated) | -3 | -4
O=C(NCCN1CCCCC1)c1cc2n(n1)CCCN(Cc1ccc(Cl)cc1)C2=O | 1 | 24
O=C(O)CC(C(=O)O)c1ccco1 (configuration not stated) | · | -3
Cc1ccc(NC(=O)CSc2nc3n(n2)C(=O)C(=O)N3)cc1 | 94* | 3
Cc1ccc(N=C2C(=O)N(CN3CCOCC3)c3ccccc32)cc1 | -5 | 6
CC(C)Sc1cccc(-c2nnc(NC(=O)c3cc(-c4ccco4)on3)o2)c1 | -48 | 37
O=C(c1ccccc1Br)N1CCN(c2nc(CN3CCCC3)cs2)CC1 | -2 | 12
COC(=O)c1ccc2c(c1)C(=O)C(=Cc1ccccc1F)O2 | -6 | 7
Cc1nc2ccc3nc(NC(=O)c4ccccc4F)sc3c2s1 | 2 | 6
CC(C)CC1C(=O)N(Cc2cn(Cc3ccco3)nn2)CCS(=O)(=O)N1Cc1ccc(-c2ccccc2)cc1 (configuration not stated) | -4 | 68*
Cc1ccc(C)c(N=Cc2cccc([N+](=O)[O-])c2)c1 | 6 | 1
CCCn1cc2c3c(cccc31)CN(C(=O)Nc1cc(OC)ccc1OC)CC2 | -1 | 73*
CC(=O)NC(c1ccc(Cl)cc1)c1ccc2cccnc2c1O (configuration not stated) | 0 | 100*
